# Reference: paper PMC7862700, “An all-to-all approach to the identification of sequence-specific readers for epigenetic DNA modifications on cytosine”
# Experiments:
# Experiment in all cases: DAPPL (digital affinity profiling via proximity ligation, sequencing); 10 mM Tris-HCl pH 7.5, 50 mM NaCl, 1 mM DTT, 4% glycerol, room temperature, 30 min; GST-TFs on glutathione beads, 16-mer random dsDNA library, 0.1% formaldehyde crosslink after washing; high values mean tight binding
# Conditions in all cases: protein: recombinant; tags: N-terminal GST; dsDNA, one strand shown
# ETV1 = ETV1 (Homo sapiens, UniProt P50549 1-477)
# Summary of the method: (§1)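 A tag-only sample was pooled with DNA-barcoded human transcription factors that had been expressed in yeast as GST fusions and captured on glutathione beads. The pools were incubated for 30 min at room temperature with 200 nmole of a random double-stranded 16-mer DNA library in Tris/NaCl/DTT/glycerol buffer, then washed, crosslinked with 0.1% formaldehyde, proximity-ligated (BsaI/T4 ligase, 1 h, 37 °C), PCR-amplified and sequenced on an Illumina NextSeq500. Binding signal is each hexamer's read frequency for a factor divided by its frequency for the tag-only sample.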
# ERF = target: T1, ERF (Homo sapiens, UniProt P50548 1-548)
# T1 sequence: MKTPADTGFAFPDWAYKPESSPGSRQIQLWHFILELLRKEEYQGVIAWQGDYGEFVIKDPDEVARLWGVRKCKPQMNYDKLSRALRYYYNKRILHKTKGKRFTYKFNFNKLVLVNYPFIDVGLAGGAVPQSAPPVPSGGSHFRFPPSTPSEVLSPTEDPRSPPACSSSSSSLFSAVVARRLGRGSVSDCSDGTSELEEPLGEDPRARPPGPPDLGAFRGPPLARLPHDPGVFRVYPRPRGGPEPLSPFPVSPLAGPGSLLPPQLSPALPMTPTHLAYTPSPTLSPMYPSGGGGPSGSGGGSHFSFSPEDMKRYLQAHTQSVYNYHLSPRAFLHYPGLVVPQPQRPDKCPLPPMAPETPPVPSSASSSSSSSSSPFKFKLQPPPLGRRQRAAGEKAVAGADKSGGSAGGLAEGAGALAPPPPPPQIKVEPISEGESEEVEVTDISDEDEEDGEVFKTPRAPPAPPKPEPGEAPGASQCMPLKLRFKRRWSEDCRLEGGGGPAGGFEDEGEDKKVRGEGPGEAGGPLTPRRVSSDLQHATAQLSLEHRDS
# Summary of the method: as §1
# ETV3L = target: T2, ETV3L (Homo sapiens, UniProt Q6ZN32 1-361)
# T2 sequence: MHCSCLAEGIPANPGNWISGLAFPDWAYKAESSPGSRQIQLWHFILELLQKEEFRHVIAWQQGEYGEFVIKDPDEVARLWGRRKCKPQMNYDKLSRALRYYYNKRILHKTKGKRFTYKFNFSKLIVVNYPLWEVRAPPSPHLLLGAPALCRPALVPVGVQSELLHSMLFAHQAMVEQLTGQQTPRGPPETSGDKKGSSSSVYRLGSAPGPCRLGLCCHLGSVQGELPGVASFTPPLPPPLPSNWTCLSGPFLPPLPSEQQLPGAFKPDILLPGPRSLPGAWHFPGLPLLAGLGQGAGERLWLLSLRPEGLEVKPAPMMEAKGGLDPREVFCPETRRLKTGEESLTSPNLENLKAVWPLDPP
# Summary of the method: as §1
# ETS2 = target: T3, ETS2 (Homo sapiens, UniProt P15036 1-469)
# T3 sequence: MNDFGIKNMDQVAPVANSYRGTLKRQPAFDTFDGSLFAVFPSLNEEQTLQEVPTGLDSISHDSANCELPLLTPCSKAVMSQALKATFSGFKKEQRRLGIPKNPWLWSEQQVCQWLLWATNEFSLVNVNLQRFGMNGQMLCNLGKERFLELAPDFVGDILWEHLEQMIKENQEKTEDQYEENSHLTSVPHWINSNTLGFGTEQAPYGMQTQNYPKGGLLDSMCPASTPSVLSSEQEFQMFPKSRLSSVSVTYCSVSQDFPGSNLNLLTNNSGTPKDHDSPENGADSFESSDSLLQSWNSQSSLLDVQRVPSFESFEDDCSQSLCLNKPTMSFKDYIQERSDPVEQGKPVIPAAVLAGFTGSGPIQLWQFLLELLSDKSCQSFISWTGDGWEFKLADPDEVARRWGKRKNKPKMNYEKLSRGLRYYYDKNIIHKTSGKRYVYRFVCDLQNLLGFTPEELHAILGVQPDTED
# Summary of the method: as §1
# SPDEF = target: T4, SPDEF (Homo sapiens, UniProt O95238 1-335)
# T4 sequence: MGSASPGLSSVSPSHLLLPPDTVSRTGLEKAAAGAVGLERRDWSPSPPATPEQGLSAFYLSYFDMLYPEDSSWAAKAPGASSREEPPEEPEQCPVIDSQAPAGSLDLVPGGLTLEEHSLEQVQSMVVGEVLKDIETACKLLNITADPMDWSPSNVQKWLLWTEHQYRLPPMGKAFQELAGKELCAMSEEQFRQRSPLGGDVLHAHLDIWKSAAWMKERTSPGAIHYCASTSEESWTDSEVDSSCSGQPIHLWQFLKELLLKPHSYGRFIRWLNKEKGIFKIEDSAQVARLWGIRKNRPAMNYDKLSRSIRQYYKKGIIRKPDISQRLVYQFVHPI
# Summary of the method: as §1
# ETV7 = target: T5, ETV7 (Homo sapiens, UniProt Q9Y603 1-341)
# T5 sequence: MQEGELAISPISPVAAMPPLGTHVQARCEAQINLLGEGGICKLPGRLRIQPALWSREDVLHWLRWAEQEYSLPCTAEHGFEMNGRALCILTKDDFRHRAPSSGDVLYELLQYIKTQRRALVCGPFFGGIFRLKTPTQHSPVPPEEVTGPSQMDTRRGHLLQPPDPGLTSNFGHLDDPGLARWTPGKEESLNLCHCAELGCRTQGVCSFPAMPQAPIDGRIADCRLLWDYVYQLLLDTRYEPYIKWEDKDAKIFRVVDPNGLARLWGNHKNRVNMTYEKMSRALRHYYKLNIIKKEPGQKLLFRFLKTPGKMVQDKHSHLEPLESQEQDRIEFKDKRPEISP
# Summary of the method: as §1
# ELF5 = target: T6, ELF5 (Homo sapiens, UniProt Q9UKW6-2 1-255)
# T6 sequence: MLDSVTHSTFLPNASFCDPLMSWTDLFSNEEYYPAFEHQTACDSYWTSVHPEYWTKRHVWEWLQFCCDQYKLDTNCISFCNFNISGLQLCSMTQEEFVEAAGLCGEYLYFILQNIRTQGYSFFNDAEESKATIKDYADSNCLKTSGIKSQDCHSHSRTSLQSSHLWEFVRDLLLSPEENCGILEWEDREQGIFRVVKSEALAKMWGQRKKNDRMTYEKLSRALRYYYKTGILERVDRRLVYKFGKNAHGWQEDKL
# Summary of the method: as §1
# ETV3 = target: T7, ETV3 (Homo sapiens, UniProt P41162-2 1-143)
# T7 sequence: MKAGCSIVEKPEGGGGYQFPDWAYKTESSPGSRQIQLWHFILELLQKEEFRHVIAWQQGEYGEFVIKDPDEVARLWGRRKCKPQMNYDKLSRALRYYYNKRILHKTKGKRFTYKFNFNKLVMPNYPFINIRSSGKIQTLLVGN
# Summary of the method: as §1
# ETV6 = ETV6 (Homo sapiens, UniProt P41212 1-452)
# Summary of the method: as §1
# Chain of ETV1 (P50549 whole entry, the tested form may be a part): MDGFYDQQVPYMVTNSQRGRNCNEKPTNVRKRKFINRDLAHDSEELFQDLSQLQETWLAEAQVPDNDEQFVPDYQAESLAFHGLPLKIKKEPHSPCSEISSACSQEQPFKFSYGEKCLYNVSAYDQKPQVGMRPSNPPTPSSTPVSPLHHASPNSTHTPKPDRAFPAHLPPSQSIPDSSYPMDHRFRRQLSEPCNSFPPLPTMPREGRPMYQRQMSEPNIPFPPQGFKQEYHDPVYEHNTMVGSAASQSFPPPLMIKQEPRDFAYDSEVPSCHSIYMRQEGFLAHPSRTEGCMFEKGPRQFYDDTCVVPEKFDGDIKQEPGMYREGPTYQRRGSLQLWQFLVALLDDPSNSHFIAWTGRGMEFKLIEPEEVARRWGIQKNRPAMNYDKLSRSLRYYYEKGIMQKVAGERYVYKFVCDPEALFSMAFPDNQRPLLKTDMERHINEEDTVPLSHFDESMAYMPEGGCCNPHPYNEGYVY
# Chain of ETV6 (P41212 whole entry): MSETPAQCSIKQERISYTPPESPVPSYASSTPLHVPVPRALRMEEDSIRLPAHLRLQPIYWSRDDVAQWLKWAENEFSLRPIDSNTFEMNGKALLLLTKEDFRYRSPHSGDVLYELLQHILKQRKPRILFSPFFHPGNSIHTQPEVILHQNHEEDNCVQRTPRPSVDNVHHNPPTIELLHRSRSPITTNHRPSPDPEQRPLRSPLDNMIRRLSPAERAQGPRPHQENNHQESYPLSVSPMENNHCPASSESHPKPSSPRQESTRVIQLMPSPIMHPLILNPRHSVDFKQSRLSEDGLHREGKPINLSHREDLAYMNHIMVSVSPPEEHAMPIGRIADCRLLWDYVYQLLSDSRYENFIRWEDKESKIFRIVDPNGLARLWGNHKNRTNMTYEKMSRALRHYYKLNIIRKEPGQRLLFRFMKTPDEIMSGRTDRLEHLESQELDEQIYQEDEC
sequence,measurement,setting,value
TCTTCA,binding signal,ETV1,"1.28 fold enrichment (6-mer frequency, TF over GST control)"
same,binding signal,ERF,"1.29 fold enrichment (6-mer frequency, TF over GST control)"
same,binding signal,ETV3L,"1.37 fold enrichment (6-mer frequency, TF over GST control)"
same,binding signal,ETS2,"1.11 fold enrichment (6-mer frequency, TF over GST control)"
same,binding signal,SPDEF,"1.25 fold enrichment (6-mer frequency, TF over GST control)"
same,binding signal,ETV7,"1.13 fold enrichment (6-mer frequency, TF over GST control)"
same,binding signal,ELF5,"1.16 fold enrichment (6-mer frequency, TF over GST control)"
same,binding signal,ETV3,"1.16 fold enrichment (6-mer frequency, TF over GST control)"
same,binding signal,ETV6,"1.25 fold enrichment (6-mer frequency, TF over GST control)"
